Here are results for 57 molecules from PubChem BioAssay AID1626 (SRMLSC, 2009).

The whole screen tested about 220,000 compounds, of which about 2,000 (0.91%) were called active. Not shown: some 2% with an inconclusive outcome. No stated cut-off is given here; in the data, inconclusive means inhibition above about 80% without an active follow-up result; inactive means below that; test concentration not stated here. Only a sample is shown. Results with a measured potency or affinity are listed apart.

A short description of this assay: M. tuberculosis H37Rv growth inhibitors, H37Rv strain (AID 1626).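 Further: bacteria incubated seven days before Alamar blue readout; 0% = bacteria only wells and 100% = bacteria with antibiotic wells.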 The note with it: hits give high values, concentration not given here.
What is called inhibition is the relative decrease from the control value, in per cent. Turning to `Cc1ccc(S(=O)(=O)N2CCCN(S(=O)(=O)c3ccc4c(c3)OCCO4)CC2)cc1`, the inhibition is 8.01% (inactive). With `O=C1c2ccccc2S(=O)(=O)c2cc(C(=O)N(c3ccccn3)c3ccccn3)ccc21` the figure was -6.02% (inactive); with `Clc1ccccc1-c1nnc2sc(C3COc4ccccc4O3)nn12` (configuration not stated), 3.12% (inactive). On to `Fc1ccc(-c2nnc3sc(C4COc5ccccc5O4)nn23)cc1` (configuration not stated), for which the inhibition was 20.6% (inactive). As for `O=C(NNc1c(Cl)cccc1Cl)C1CCC1`, the inhibition is -0.74% (inactive). The figure for `Cc1cc(N2CCN(C)CC2)nc2ccc(NC(=S)NCCCN3CCN(C)CC3)cc12` is 1.11% (inactive); for `CCCCCOc1ccc(/C=c2\sc3nc(=O)c(-c4ccccc4)nn3c2=O)cc1OC` it is -2.22% (inactive). The figure for `Cc1ccccc1NC(=O)/C=C/c1cccc(C(F)(F)F)c1` is 3.62% (inactive). With `CCc1ccc(NC(=O)C[n+]2cc(-c3ccc(C)cc3)n3c2CCC3)cc1` the figure was 0.48% (inactive); with `Cn1c(NC(=O)C[n+]2cc(-c3ccc(F)cc3)n3c2CCC3)cc(=O)n(C)c1=O`, -5.35% (inactive); with `Cc1ccc(NC(=O)C[n+]2cc(-c3ccccc3)n3c2CCC3)cc1`, -1.61% (inactive).

For the molecule `O=C(C[n+]1cc(-c2ccc(F)cc2)n2c1CCC2)Nc1nc(-c2ccccc2)cs1`, the inhibition was 78.7% (inactive).

Regarding `Cc1ccc(-c2c[n+](CC(=O)Nc3ccccc3C)c3n2CCC3)cc1`, the inhibition was 5.29% (inactive). As for `Cc1ccc(-c2c[n+](CC(=O)Nc3ccc(C)cc3C)c3n2CCC3)cc1`, the inhibition was 2.12% (inactive). With `CCCCC(=O)OCC(=O)Nc1ccc(C)c(F)c1` the figure was 9.33% (inactive). For the molecule `Cc1ccc(NC(=S)N(Cc2cccs2)Cc2cc3cc(C)cc(C)c3[nH]c2=O)cc1`, the inhibition is -1.91% (inactive).

For the molecule `Fc1ccccc1CN1CCCN(C(=S)Nc2cccc(Cl)c2)C1`, the inhibition is -6.44% (inactive). For `c1ccc(-c2nnc(N3CCOCC3)nc2-c2ccccc2)cc1`, the inhibition is 4.29% (inactive). As to `C=CCn1c(=NC(=O)c2cc(Cl)sc2Cl)sc2cc(S(N)(=O)=O)ccc21`, the inhibition is 52.4% (inactive). On to `COCCn1c(=NC(=O)c2cc(Cl)sc2Cl)sc2cc(S(N)(=O)=O)ccc21`, for which the inhibition was 17.1% (inactive). Consider `COc1ccc(Nc2nnc(C)c(=O)[nH]2)c(OC)c1`, for which the inhibition is 0% (inactive).

For `CCn1cc(C(=O)O)c(=O)c2cc(F)c(N3CCN(S(=O)(=O)c4ccc(Br)cc4)CC3)cc21`, the inhibition was 13.5% (inactive). Regarding `CCn1cc(C(=O)NCc2ccco2)c(=O)c2cc(F)c(N3CCN(C(=O)c4ccco4)CC3)cc21`, the inhibition was 71.1% (inactive). The figure for `CCn1cc(C(=O)O)c(=O)c2cc(F)c(N3CCN(C(=S)NC(=O)c4ccccc4Cl)CC3)cc21` is 29.7% (inactive). In the case of `CCn1cc(C(=O)O)c(=O)c2cc(F)c(N3CCN(C(=S)NC(=O)c4ccccc4F)CC3)cc21`, the inhibition is 62.5% (inactive). With `CCn1cc(C(=O)O)c(=O)c2cc(F)c(N3CCN(C(=O)Nc4ccccc4)CC3)cc21`, the inhibition is 74.6% (inactive). With `CCCCCCC(=O)N1CCN(c2cc3c(cc2F)c(=O)c(C(=O)O)cn3CC)CC1`, the inhibition is 0.13% (inactive). With `CCn1cc(C(=O)NCc2ccncc2)c(=O)c2cc(F)c(N3CCN(C(=O)c4ccco4)CC3)cc21` the figure was 10.2% (inactive); with `CCn1cc(C(=O)O)c(=O)c2cc(F)c(N3CCN(C(=S)NC(=O)c4ccccc4)CC3)cc21`, 30.7% (inactive).

In the case of `CCN1C(=O)N[C@@H](c2ccccc2)[C@@H](C(=O)OC)[C@H]1C`, the inhibition was -12.7% (inactive). `CC(=O)OCCNc1nc(-c2ccccc2)nc2ccccc12`: the inhibition is -5.25% (inactive). On to `CCCN(Cc1ccccc1)C(=S)Nc1cccc(C)c1C`, for which the inhibition is 3.47% (inactive). Take `CCC(C)C(=O)Nc1cccc(SC)c1` (configuration not stated): the inhibition was 0.86% (inactive). In the case of `COc1cc2[nH]c(=S)nc(NC3CCCC3)c2cc1OC`, the inhibition was 0.6% (inactive).

On to `CCN(CC)NC(=O)Nc1ccccc1`, for which the inhibition is -12% (inactive). With `CCOc1ccc(NC(=O)CSc2nnc(Cc3cccn3C)n2-c2ccc(F)cc2)cc1`, the inhibition was -6.5% (inactive). The figure for `Nc1ncnc2c1ncn2[C@@H]1O[C@H](CO)[C@@H](O)[C@H]1O` is -2.69% (inactive); for `Nc1nc(F)nc2c1ncn2[C@@H]1O[C@H](CO)[C@@H](O)[C@@H]1O` it is 72.3% (inactive); for `Nc1ncnc2c1ncn2C1OC(CO)C(O)C1O` (configuration not stated) it is -1.34% (inactive). Turning to `Nc1ncnc2c1ncn2[C@@H]1O[C@H](CO)[C@@H](O)[C@@H]1O`, the inhibition was -0.73% (inactive).

Take `CC(=O)Oc1ccc(N2C(=O)C3C(C2=O)C(C(=O)c2ccc(Cl)cc2)N2CCCC32)cc1` (configuration not stated): the inhibition is -5.33% (inactive). For the molecule `CCOC(=O)/C=C1\SCC(=O)N1CC(=O)NC12CC3CC(CC(C3)C1)C2`, the inhibition is 6.97% (inactive). With `CN(C)/C=C1\C(=O)N(c2ccc(Cl)cc2)CS1(=O)=O`, the inhibition is -3.16% (inactive). As for `O=C(NCc1ccc(Cl)cc1)C1CCC(CNc2c(N3CCCCC3)c(=O)c2=O)CC1` (configuration not stated), the inhibition was 5.8% (inactive).

Consider `CC1CCN(c2c(NCC3CCC(C(=O)N4CCCC(C)C4)CC3)c(=O)c2=O)CC1` (configuration not stated), for which the inhibition was -5.27% (inactive).

As for `O=C(C1CCC(CNc2c(N3CCCCC3)c(=O)c2=O)CC1)N1CCCC1` (configuration not stated), the inhibition is -3.71% (inactive). Turning to `CC1CCN(c2c(NCC3CCC(C(=O)NCCc4ccc(Cl)cc4)CC3)c(=O)c2=O)CC1` (configuration not stated), the inhibition is 11.6% (inactive). `CCNC(=O)CC1C(=O)N(CC)C(=S)N1NC(=O)c1ccccc1` (configuration not stated): the inhibition was -3.85% (inactive). In the case of `CCCCOc1ccc(C(NC(=O)OCC)NC(=O)OCC)cc1`, the inhibition was 5.59% (inactive).

For the molecule `CC(C)OC(=O)CN1C(=O)C(C)(C)Oc2ccc(C(=O)NC3CC3)cc21`, the inhibition is -5.84% (inactive). With `Cc1cc(C(=O)COc2ccccc2C(N)=O)c(C)n1CC1CCCO1` (configuration not stated) the figure was 1.33% (inactive). With `COC(=O)c1ccc(-n2c(C)cc(C(=O)CCl)c2C)cc1`, the inhibition was 53.5% (inactive). The figure for `Cc1cc(C(=O)COc2ccccc2C(N)=O)c(C)n1C` is 0.29% (inactive); for `Cc1cc(C(=O)CCl)c(C)n1CCc1ccccc1` it is 66.4% (inactive). With `Cc1cc(C(=O)CSc2ncccn2)c(C)n1Cc1ccco1`, the inhibition is 6.3% (inactive). The figure for `Cc1cc(C(=O)C(C)Cl)c(C)n1Cc1ccco1` (configuration not stated) is 0.64% (inactive); for `COc1ccc(C(=O)c2ccc(OC)cc2OC)cc1` it is 0.13% (inactive).
